The sample as a whole holds a higher share of hits than the screen did.
Tb PYK inh = qHTS of Trypanosoma Brucei Inhibitors | hit rate 0.12% among 410,000 | Potency, µM (series often up to 76.8 µM), hits mostly inhibitors | pyruvate kinase (Trypanosoma brucei), Q57TT1 | AID 624173, 2012 | TbPYK enzyme, Kinase-Glo Plus ATP luminescence, 45 min; also: nearly all actives have a fitted effect of over 50% in size
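Activity of T. brucei pyruvate kinase was followed by Kinase-Glo Plus luminescence after the enzyme reacted 45 min at room temperature with 130 uM ADP (final) and substrate. Test compounds were added before ADP at multiple concentrations.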
CHX counter = Cycloheximide Counterscreen for Small Molecule Inhibitors of Shiga Toxin; AID 2314, 2010; cell reporter, cycloheximide protein synthesis inhibition counterscreen; hit rate 12% among 300,000; max response, %; in the data active = max response mostly above about 13%, no sharp cut-off; inactive = mostly below about 14%; also: read at 38.3 µM for the half of the compounds with a filed dose
FBPA Giardia inh = qHTS Assay for Inhibitors of Fructose-1,6-bisphosphate Aldolase from Giardia Lamblia. A8B2U2. hit rate 0.71% among 290,000. purified Giardia FBPA. AID 2451, 2010. Potency, µM (titrated, usually from 59.6 µM), actives largely listed as inhibitors; also: nearly all actives have a fitted effect of over 55% in size
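40 nM FBPA preincubated 10 min at RT with compound (up to 57.5 uM final), then substrate plus GAPDH/TPI/NAD/arsenate coupling and diaphorase/resazurin added. Fluorescence read after 20 min at RT, 525/598 nm.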
Shiga inhibitor = A qHTS for Small Molecule Inhibitors of Shiga Toxin | Vero cells, Shiga toxin protein synthesis inhibition reporter | inhibition, % at 38.7 µM | hit rate 9.2% among 290,000 | AID 2315, 2010; in the data active = inhibition mostly above about 28%, no sharp cut-off; inactive = mostly below about 43%
LmPK inh = qHTS Assay for Inhibitors of Leishmania Mexicana Pyruvate Kinase (LmPK); Q27686; purified LmPK, Kinase-Glo ATP luminescence, 1 h; Potency, µM (highest dose often 57.5 µM), hits mostly inhibitors; hit rate 0.37% among 290,000
Target sequence (Q27686 whole entry, looked up): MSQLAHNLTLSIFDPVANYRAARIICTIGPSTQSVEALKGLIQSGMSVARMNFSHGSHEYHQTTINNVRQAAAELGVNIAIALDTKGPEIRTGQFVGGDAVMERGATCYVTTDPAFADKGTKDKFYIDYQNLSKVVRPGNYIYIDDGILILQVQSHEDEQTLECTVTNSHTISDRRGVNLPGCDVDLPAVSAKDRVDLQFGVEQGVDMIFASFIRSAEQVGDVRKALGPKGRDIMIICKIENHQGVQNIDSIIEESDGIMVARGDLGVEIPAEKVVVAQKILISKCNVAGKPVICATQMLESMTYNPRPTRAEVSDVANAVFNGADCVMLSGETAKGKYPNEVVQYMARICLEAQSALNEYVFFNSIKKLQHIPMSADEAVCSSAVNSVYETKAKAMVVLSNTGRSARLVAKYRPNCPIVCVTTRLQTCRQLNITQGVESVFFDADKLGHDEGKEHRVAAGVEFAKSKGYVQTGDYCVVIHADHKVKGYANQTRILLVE
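Purified LmPK (0.1 nM) converted ADP (0.1 mM) to ATP with PEP (0.5 mM) in imidazole buffer pH 7.2 with KCl and MgCl2, 1 h at room temperature. ATP was read by Kinase-Glo luminescence; data normalized to uninhibited and no-enzyme controls.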
RE007 growth inh = qHTS Assay for Inhibitors of the HIV-1 protein Vpr; Potency, µM (titrated, usually from 92.2 µM), most hits filed as inhibitors; AID 651644, 2012; hit rate 0.21% among 360,000; S. pombe RE007 Vpr strain, BacTiter-Glo ATP luminescence, 24 h; active = well fitted falling curve with a large enough effect; inconclusive = small, poorly fitted or top-dose-only effect; inactive = no such curve, though single readings can be large or run the other way; also: nearly all actives have a fitted effect of over 50% in size
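Fission yeast RE007 carrying one integrated HIV-1 vpr copy, seeded at OD 0.01 in PMG+AL medium with 23 nL pinned compound. Grown 24 h at 30 degrees; viability read by BacTiter-Glo luminescence after 5 min.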
Large screens that a line does not name were inactive. Unless noted, calls follow the shape of the dose curve; as a rule, active = well fitted curve in the direction sought with a large enough effect; inconclusive = small, poorly fitted or top-dose-only effect, or another doubt; inactive = no such curve, though single readings can be large; an effect the other way counts as inactive or inconclusive.

CC(=O)C1CN(S(=O)(=O)c2ccc(C)cc2)C(c2ccccc2)CC1C (configuration not stated)	none (no result: Tb PYK inh, CHX counter, FBPA Giardia inh, Shiga inhibitor, LmPK inh)
O=C(CCc1ccccc1)c1nnc(-c2ccccc2)o1	CHX counter 30.4
COc1ccc(/C=N/NC(=O)c2ccn[nH]2)cc1CSc1ccccn1	CHX counter 65, Shiga inhibitor 75
O=C(Nc1ccc(Cl)c(Cl)c1)c1ccc(Cl)c(Cl)c1	CHX counter 50, Shiga inhibitor 89 (no result: RE007 growth inh)
CCOc1ccc(N=Cc2c(O)c3ccccc3oc2=O)cc1	CHX counter 26, Shiga inhibitor 78, LmPK inh inconclusive
CCSc1nnc(NC(=O)c2csc3c2CCC(C)C3)s1 (configuration not stated)	none
CCOC(=O)Cc1csc(NC(=O)Cc2cccs2)n1	none (no result: Tb PYK inh)
CC1CCN(C(=O)COC(=O)c2ccccc2NC(=O)c2ccco2)CC1	CHX counter 44.0, Shiga inhibitor 100.8
COc1cccc(C(C)(O)c2nc(-c3cnn(C)c3)cs2)c1 (configuration not stated)	none (no result: CHX counter, FBPA Giardia inh, Shiga inhibitor, LmPK inh)
CCCn1nnc(NC(=O)c2cccc(Cl)c2)n1	none (no result: FBPA Giardia inh)
Cc1cc(/C=C(/C#N)c2cccc(Cl)c2)c(C)n1C	CHX counter 19
CCCC/C=C/C(NC(=O)c1ccco1)c1ccccc1 (configuration not stated)	none (no result: Tb PYK inh, CHX counter, Shiga inhibitor, LmPK inh, RE007 growth inh)
CCC(=O)NC(=S)Nc1ccc(-c2nc3ccc(C)cc3s2)cc1	CHX counter 40, Shiga inhibitor 91
COc1cccc(CC(=O)Nc2nc(C)cs2)c1	CHX counter 43, Shiga inhibitor 72
O=C(CCc1ccccc1)Nc1nc2ccc(S(=O)(=O)N3CCOCC3)cc2s1	none
CN(Cc1nc(-c2ccccc2)no1)C1CCOCC1	CHX counter 46
COc1ccccc1NC(=O)Nc1nnc(-c2ccco2)s1	none (no result: Tb PYK inh, FBPA Giardia inh, RE007 growth inh)
COC(=O)C(=O)Nc1nnc(COc2ccccc2)s1	none (no result: FBPA Giardia inh)
O=C(c1cc2cc(Cl)ccc2[nH]1)N1CCCCC1	CHX counter 24.7
CCCn1cc(S(=O)(=O)c2cc(C)ccc2C)c(=O)c2cc(F)c(N3CCCCCC3)cc21	none (no result: CHX counter, FBPA Giardia inh, Shiga inhibitor, LmPK inh, RE007 growth inh)
c1ccc(-c2nnc3nc(N4CCCCC4)nc(N4CCCCC4)n23)cc1	none (no result: CHX counter, FBPA Giardia inh, Shiga inhibitor, LmPK inh)
COc1ccc2cc3cc(C(=O)N4CCCCCC4)oc3nc2c1	CHX counter 41, Shiga inhibitor 72
CC(=O)c1c(C)[nH]c(C(=O)Nc2nc(-c3ccc(Cl)cc3)cs2)c1C	none
O=C(NC1CCCC1)c1cc(-c2ccccc2Cl)on1	CHX counter 43, Shiga inhibitor 107
CC(/C=N/NC(=O)c1ccc(Br)cc1)=C\c1ccccc1	none
Cc1nnc(SCc2nnc(-c3ccc(Cl)cc3)o2)n1-c1ccccc1	none
Fc1cccc(/C=N/Nc2ccc(Cl)nn2)c1	CHX counter 41
c1ccc(-c2nnc(C3CC(c4ccncc4)=NO3)o2)cc1 (configuration not stated)	none (no result: CHX counter, FBPA Giardia inh, Shiga inhibitor, LmPK inh)
Cc1cccc(NC(=O)CCOc2ccccc2)c1C	none
CCOc1ccc(OCC)c(Nc2ccc3cc(S(=O)(=O)N4CCCC4)ccc3n2)c1	none (no result: CHX counter, FBPA Giardia inh, Shiga inhibitor, LmPK inh, RE007 growth inh)
CCCCSCCCNC(=O)Nc1ccc(CC)cc1	CHX counter 11
Nc1ccccc1C=C1Cc2ccccc2C1=O	none (no result: CHX counter, FBPA Giardia inh, Shiga inhibitor, LmPK inh)
Cc1c(CNCCCc2ccccc2)c(C(=O)O)c(C)n1Cc1ccc(Cl)cc1	none (no result: CHX counter, FBPA Giardia inh, Shiga inhibitor, LmPK inh, RE007 growth inh)
Cc1cccc(N2CCN(C(=O)Cc3ccccc3[N+](=O)[O-])CC2)c1C	CHX counter 27
COCOCCn1cc(CN2CCS(=O)(=O)N(Cc3ccc(-c4ccc(F)nc4)cc3)C(C)C2=O)nn1 (configuration not stated)	none (no result: CHX counter, FBPA Giardia inh, Shiga inhibitor, LmPK inh)
Cc1cc(N2CCOCC2)nc2ccc(NC(=S)N3CCN(c4ccccc4)CC3)cc12	FBPA Giardia inh inconclusive
Clc1ccccc1/C=N/NC1=Nc2cccc3cccc1c23	CHX counter 32, Shiga inhibitor 66
Fc1ccc(-c2cc3nc4c(c(N5CCOCC5)n3n2)CCCC4)cc1	CHX counter 29.4, Shiga inhibitor 94.5
COc1cc(C2NC(=O)C(C#N)=C(S)N2c2ccc(C)cc2)ccc1OC(C)C (configuration not stated)	CHX counter 11, Shiga inhibitor 78

High-throughput results deposited in PubChem BioAssay by National Center for Advancing Translational Sciences (NCATS).
